This note sets out measurements from ChEMBL document CHEMBL3988442, “University of Dundee, Small-Polar-MMV Screening Library” (2021).

Screen size: about 48,000 compounds; about 13,000 (27%) showed an effect of 50% or more. The list shows a part of the results.

The test relates to Wolbachia pipientis. The test is described as follows: Anti-Wolbachia Cell-Based Screen. The conditions noted are these: 5 µM. Set-up: scale not given: in the data most compounds retested in dose-response had high values. In kind it is functional.
As for `COc1ccc(C(C)N(C)Cc2c(C(C)C)[nH]c3ncccc23)cc1` (stereo unspecified), the “Percent Effect” value was 47.71%.
Next, `O=S(=O)(c1ccc(Cl)s1)N1CCCC(c2ncc[nH]2)C1` (stereo unspecified): 4.292%; `COc1ccc(CC(=O)N2CC[C@@H]3NC(=O)CC[C@@H]32)cc1`: -10.22%.
As for `CCn1nc(C)c(CN(CCOC)C(=O)c2ccc(=O)[nH]n2)c1C`, the figure is -5.597%.
As for `CCNC(=O)CNC(=O)Nc1c(F)cc(F)cc1-c1ccccc1`, the figure is 120.1%.
Regarding `Cc1cc(C)cc(CN2CCCC2c2noc(C)n2)c1` (stereo unspecified), the “Percent Effect” value came to -1.497%.
`Cn1ccc(C(=O)Nc2cccc(-c3ccc4c(c3)CCO4)n2)cc1=O`: the “Percent Effect” value is listed as -14.88%.
Next, `Cc1cccc(CN2C(=O)CCC23CCN(Cc2ccoc2)CC3)n1`: 102.5%; `CC(NCc1ccc(F)cc1)c1ccc(OCC(=O)NC2CC2)cc1` (stereo unspecified): 13.29%.
As for `O=C(CC1CC1)NCc1cn2c(n1)CN(Cc1nccs1)CC2.O=C(O)C(F)(F)F`, the figure is 17.65%.
With `CC(C)Cn1cc(NC(=O)N2CCOC(c3ccccc3)C2)cn1` (stereo unspecified), the “Percent Effect” value is reported as 2.646%.
Next, `CC(C)CC(NC(=O)c1cc(C2CC2)n[nH]1)c1ncnn1C` (stereo unspecified): -18.23%; `CN(C)c1cc(CNC(=O)c2cnccn2)ccn1`: 139.9%; `CC(C)c1nc(C2CCCN(C(=O)CCn3cncn3)C2)no1` (stereo unspecified): 109.8%.
As for `Cc1ccc(-c2cc(CN(CC(N)=O)CC(C)C)on2)cc1`, the figure is -24.63%; as for `CCOc1ccnc(N2CCN(Cc3ncccc3C)CC2)n1`, -12.42%; as for `O=C(O)C(F)(F)F.c1ccc(OCc2noc3c2CN(c2ncccn2)CC3)nc1`, 2.544%.
As for `CCN1Cc2cc3c(cc2NCCC1=O)OCO3`, the figure is 124.2%.
`CNC(=O)c1coc(-c2csc(C)n2)c1`: the “Percent Effect” value is 7.776%.
As for `Cc1ccccc1N1CC2(CCCCN2CC2CC2)CC1=O.O=C(O)C(F)(F)F` (stereo unspecified), the figure is 0.424%; as for `CN(CCc1cn[nH]c1)C(=O)CCc1ccc(Cl)cc1`, 144.4%.
Next, `CC(=O)N1CC(=O)N(c2cnn(C)c2)CC12CCN(Cc1ccco1)C2` (stereo unspecified): 98.22%.
As for `CN(Cc1ccccn1)C(=O)c1ccc2c(c1O)OC(C)(C)C2`, the figure is -37.36%; as for `O=C(O)C(F)(F)F.O=C(c1ccoc1)N1C[C@@H]2[C@@H](C1)OCC(=O)N2Cc1cccnc1`, -4.595%; as for `Cc1csc([C@H]2C[C@@H]3CCN(Cc4cnn(C)c4)C[C@H]3O2)n1`, 5.32%.
In the case of `COCCN(C)CC(=O)N1C[C@@H](NC(C)=O)[C@H](c2ccc(OC)cc2)C1`, the “Percent Effect” value was 3.177%.
Next, `OCCc1cn(CC2CCCN(Cc3nccs3)C2)nn1` (stereo unspecified): -2.093%; `COCCn1c2c(ccc1=O)CC(NC(=O)c1cscn1)CC2` (stereo unspecified): -30.94%; `Cc1nc(C2CCNCC2)cc(N2CCOc3ccccc3C2)n1`: -3.992%.
Take `CCN1CC(C(=O)N2CCC(Oc3ccccc3C)CC2)CC1=O` (stereo unspecified): the “Percent Effect” value is on record as -3.691%.
Take `CCOc1nnc(CN2CCCC(c3nc4ccccc4[nH]3)C2)s1` (stereo unspecified): the “Percent Effect” value came out at -5.507%.
Next, `CCOCC1CC2(CCN(C(=O)C3CC=CC3)CC2)CO1` (stereo unspecified): -13.65%; `CCO[C@@H]1CC[C@H]2[C@H]1OCCN2C(=O)C1CCOCC1`: 0.9043%; `CCc1c(C)nc2n(c1=O)CC(C(=O)Nc1sccc1C(=O)OC)CS2` (stereo unspecified): 119.9%.
As for `CCOCC1CN(C(=O)c2ccoc2C)Cc2cnn(C)c21` (stereo unspecified), the figure is 98.5%; as for `Cc1ccc(C(=O)N2C[C@H]3CCC[C@@]3(COCc3ccncc3)C2)cn1.O=C(O)C(F)(F)F.O=C(O)C(F)(F)F`, -7.119%; as for `Cc1cccnc1NC(=O)C1CCCN(c2cccc(C(F)(F)F)n2)C1` (stereo unspecified), 9.755%.
As for `CCn1cc(NC(=O)NCC(C)O)cn1` (stereo unspecified), the figure is -13.78%; as for `Cc1cccc(CN2CC[C@H]3CO[C@H](CNC(=O)N(C)C)[C@H]3C2)c1.O=C(O)C(F)(F)F`, -5.522%; as for `O=C1OCCN1c1cccc(CNS(=O)(=O)Cc2ccc(F)cc2)c1`, -0.8668%.
For `CCNC(=O)C1CN(Cc2c(-c3cc(C)on3)nn(C)c2Cl)CCO1` (stereo unspecified), the “Percent Effect” value is given as -15.99%.
In the case of `CC(CO)NC(=O)Nc1ccc(COC2CCCC2)cc1` (stereo unspecified), the “Percent Effect” value was 8.692%.
As for `CN(C)c1cncc(C2CCN(CC(N)=O)CC2)n1`, the figure is 103%; as for `O=C(NCc1ccco1)[C@@]12CCO[C@@H]1CCN(CCN1CCCC1)C2`, -0.5732%; as for `COc1cc(N2CC3(CCN(S(=O)(=O)C4CC4)C3)C2)ncn1`, -10.78%.
As for `O=C(CN1C[C@H]2C[C@H](OCc3ccccc3)C[C@H]2C1)N1CCOCC1`, the figure is 120.8%; as for `N#Cc1cnc(NCCCN2C(=O)COc3ccccc32)c(Cl)c1`, 9.033%; as for `O=C(NCC1CC1)C1=NOC2(CCN(Cc3ccc(Cl)c(F)c3)C2)C1` (stereo unspecified), 0.8389%.
As for `Cc1cnc(N2Cc3nccn3CC(Cn3nc(C)nc3C)C2)nc1` (stereo unspecified), the figure is 1.951%; as for `CC(C)CCNC(=O)C(c1cccc(F)c1)N(C)C` (stereo unspecified), -2.485%.
Take `CNC(=O)N1C[C@H]2C[C@H](C(=O)Nc3ccccc3)[C@@H](C1)O2`: the “Percent Effect” value was -3.507%.
Regarding `CCOCC(=O)N1Cc2cnc(-c3ccccc3)nc2C1`, the “Percent Effect” value is 12.32%.
Next, `O=C(C1CCOCC1)N1C[C@@H](F)[C@@H](OCc2nc3cc(F)ccc3[nH]2)C1`: -12.95%; `CN1CCC/C1=N\S(=O)(=O)c1ccc(NC(=O)c2ccco2)cc1`: 116.6%.
Turning to `COc1cccc2c1OCC(C(=O)NCCc1nnc(C)s1)C2` (stereo unspecified), the “Percent Effect” value was 6.125%.
As for `O=C(CCc1nc2cccnc2[nH]1)NCc1ccc2c(c1)OCO2`, the figure is 27.54%.
Next, `N#Cc1ccc(N2CCCC(CO)(CCOc3ccccc3)C2)nc1` (stereo unspecified): -8.429%; `Cc1cc(CN(C)C(=O)NC2CCC(O)CC2)no1` (stereo unspecified): -5.162%.
As for `Cc1cccc(C(=O)N(C)C2CCN(c3ccccn3)CC2)c1C`, the figure is 141.7%; as for `Cc1cccc(C(=O)NC(CN2CCCC2=O)c2ccccc2)n1` (stereo unspecified), -6.295%; as for `CCC(CO)NC(=O)Nc1ccc(OCC(F)(F)F)c(C)c1` (stereo unspecified), -12.14%.
As for `O=C(c1cncc(Br)c1)N1CCCc2c(F)cc(F)cc21`, the “Percent Effect” value was -4.9%.
As for `Cc1nc(N2CCC3(CCCN(C(C)C)C3=O)C2)c2sccc2n1` (stereo unspecified), the figure is -8.987%; as for `Cc1nc(-c2nc(C(=O)N(C)C)c3ccccn23)cn1C(C)C`, 84.92%.
Regarding `CC(C)OC(=O)N1CCCC(c2nccn2Cc2ccncc2)C1` (stereo unspecified), the “Percent Effect” value came to -3.54%.
As for `Cn1c(=O)c2c(n3ncnc13)NC(=O)CC2c1cccc(Br)c1` (stereo unspecified), the figure is 114.2%; as for `c1ccc2sc(NCC3(N4CCOCC4)CCSC3)nc2c1` (stereo unspecified), 0.766%; as for `CCNC(=O)NC(=O)CN1CCOC(c2cccc(Br)c2)C1` (stereo unspecified), -11.97%.
As for `COCCS(=O)(=O)N(Cc1cscn1)c1ccccc1`, the figure is -16.91%.
Next, `CC(=O)N(C)CC(=O)NC1(c2ccc(F)cc2)CCCC1`: -10.47%.
Take `O=C(O)C(F)(F)F.O=C(c1cnccn1)N1CCOC2(CCCN(c3ncccc3F)C2)C1` (stereo unspecified): the “Percent Effect” value was determined as 105%.
Next, `O=C1C(NCc2cccc(O)c2)CCN1Cc1ccccc1` (stereo unspecified): 0.7589%.
For `CC(C)NC(=O)C1CN(C(N)=O)Cc2ccnn2C1` (stereo unspecified), the “Percent Effect” value is reported as -7.077%.
Consider `CN(Cc1cccc2cccnc12)C1CCS(=O)(=O)C1.O=C(O)CC(O)(CC(=O)O)C(=O)O` (stereo unspecified), for which the “Percent Effect” value came to 164.7%.
As for `Cc1cc(C)c2c(N3CCN(C(=O)N4CCOCC4)CC3)ncnc2n1`, the figure is 86.86%; as for `CC(C)(C)OC(=O)NC(C)(C)c1noc(CN2CCCCC2)n1`, 1.243%.
As for `CC(=O)N1CCCC1c1nnn2cc(NCc3cccnc3)ccc12.O=C(O)C(F)(F)F.O=C(O)C(F)(F)F` (stereo unspecified), the figure is 4.094%.
Next, `Cc1cc(NC(=O)c2ccc(N3CCOCC3)c(F)c2)[nH]n1`: -5.615%; `Cc1ccc(-n2nnc(C(=O)NS(C)(=O)=O)c2C2CC2)cc1`: -4.729%.
Take `CCN(CC)c1nc(O)cc(C(C)n2ncc3ccccc3c2=O)n1` (stereo unspecified): the “Percent Effect” value was determined as 150.9%.
Next, `CC(C)Cn1cncc1Cn1cccc(C(F)(F)F)c1=O`: 13.38%; `COc1ccc2c3c1CN(C(=O)N(C)C)CC3=CC(C)(C)CO2`: 71.28%; `CCCc1nc(C)cc(N2CCNC(C(=O)NC3CC3)C2)n1` (stereo unspecified): -8.099%.
Next, `CSCCC(NC(=O)c1ccc2ccccc2n1)C(=O)N(C)C` (stereo unspecified): -7.928%.
Next, `Cc1cccc(C(C)(C)CNC(=O)CCSc2nnnn2C)c1`: -0.1425%; `CC(NC(=O)C1CC1)c1cc(O)nc(-c2cccnc2)n1` (stereo unspecified): 92.57%; `Cl.O=C(NC[C@@]1(COc2cnccn2)C[C@@H](O)[C@@H](O)C1)C1CCCC1`: -8.405%.
Regarding `Cl.Cl.Clc1cccc(C[C@@H]2NCCC[C@@H]2Nc2ccccc2)c1`, the “Percent Effect” value came to 167.6%.
`NC(=O)c1ccc(N2CCN(Cc3cccc4nsnc34)CC2)nc1`: the “Percent Effect” value is reported as -18.45%.
As for `CN(C)S(=O)(=O)N1CCCC(c2cccc(Cc3ccc(Cl)cc3)n2)C1` (stereo unspecified), the figure is 74.08%.
As for `CCOCCCNc1ncc(-c2cccc(F)c2)c(-c2nccn2C)n1`, the figure is 61.85%; as for `O=C(CCC1CCCN(C(=O)CCN2CCCCO2)C1)N1CCCC1` (stereo unspecified), 3.672%.
As for `Cc1ccccc1[C@@H]1CN(Cc2c(C)noc2C)C[C@H]1C(=O)O`, the figure is -12.73%.
For `Cc1noc(C2CCN(C(=O)CCc3nccs3)CC2)n1`, the “Percent Effect” value was 4.096%.
As to `COc1ccc(NC(=O)CCC2CCCN(S(=O)(=O)C3CC3)C2)cc1Cl` (stereo unspecified), the “Percent Effect” value is listed as 5.788%.
As for `Cc1csc(NC(=O)CN2CCC(c3ccnn3CCO)CC2)n1`, the figure is -8.035%; as for `Cc1nccn1-c1ccc(N2CCC(N[C@H](C)C(C)C)CC2)cc1`, 17.33%.
As to `COCC(O)CNC(=O)Nc1c(F)cc(F)cc1-c1ccccc1` (stereo unspecified), the “Percent Effect” value came to 147.7%.
Next, `CN1CCCC2(C1)CN(C(=O)C1CCCCC1)CCO2` (stereo unspecified): -29.79%; `CN1CCN(c2nccc(-c3cncnc3C3CCCCC3)n2)CC1`: 58.46%; `O=C(c1cncs1)N1CCC(c2cnccn2)CC1`: 100.4%.
As for `CC(O)CN1CCC(CNCCOCC(F)(F)F)CC1` (stereo unspecified), the figure is 8.822%; as for `O=C(NCc1cccs1)NCC1(O)CCc2ccccc2C1` (stereo unspecified), -8.141%.
`CS(=O)(=O)N1C[C@H]2CCCN(Cc3ccsc3)[C@H]2C1.O=C(O)C(F)(F)F`: the “Percent Effect” value is -0.02998%.
Next, `CC(=O)Nc1cc(CN(C)C)ccc1C`: -5.311%.
As for `CN(Cc1cncnc1)Cc1cn2c(n1)CN(C1CCOC1)CC2.O=C(O)C(F)(F)F.O=C(O)C(F)(F)F` (stereo unspecified), the figure is -14.81%.
Next, `O=C(C1CCCCC1)N1CCCC2(CCN(c3cnccn3)CC2)C1.O=C(O)C(F)(F)F`: 1.174%.
Regarding `CCCNC(=O)C(C)n1cc(Br)cn1` (stereo unspecified), the “Percent Effect” value is given as -2.063%.
As to `CC(=O)N1CCCC(c2ccnc(Nc3cnccn3)c2)C1` (stereo unspecified), the “Percent Effect” value came to 134%.
As for `FC1(F)CCN(Cc2ccccn2)CC12CCN(c1ncccn1)C2.O=C(O)C(F)(F)F` (stereo unspecified), the figure is 99.55%.
As for `COCC1CC2(CCN(C(=O)c3ccco3)CC2)CN1C(C)C.O=C(O)C(F)(F)F` (stereo unspecified), the figure is 111.9%.
